# Screening data as filed in PubChem.
# ADAM10 inh: human ADAM10 inhibitors, primary screen, biochemical, QFRET, HTS. Disintegrin and metalloproteinase domain-containing protein 10 (Homo sapiens), O14672. recombinant ADAM10, EDANS/DABCYL FRET peptide cleavage, 3 h. inhibition, % at 7 µM. hit rate 0.62% among 370,000;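 active means inhibition above a per-campaign cutoff equal to the mean of compounds falling between control-based bounds plus 3 SD, cut at about 20% in these data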;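 further: 0% = DMSO wells while the 100% control is not disclosed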
# HGIII-sPLA2 inh: human group III sPLA2 inhibitors, primary screen, biochemical, QFRET, BODIPY PC-A2 liposome substrate; QFRET BODIPY PC-A2 liposome hydrolysis, fluorescence; inhibition, % at 12.2 µM; hit rate 0.56% among 370,000; AID 743126, 2013;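 active means inhibition above mean plus 3 SD of compounds lying within the high and low control bounds, cut at about 19% in these data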;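 further: 0% = median of test compound wells and 100% = no enzyme DMSO wells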
# NRP1-CendR mod: modulators of CendR peptide binding to NRP-1, primary screen, biochemical, fluorescence polarization, uHTS | inhibition, % at 25 µM | hit rate 0.85% among 360,000 | FAM-RPARPAR peptide binding to NRP-1;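 active means inhibition or corrected inhibition above about 18%, plus a signal ratio from 0.5 to 1.5, limit read from the data, passing the limit was not always enough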
# proKLK7 act: proKLK7 zymogen activators, primary screen, biochemical, fluorescence intensity. purified proKLK7, EDANS-DABCYL substrate fluorescence; 100% is mature enzyme control, 0% vehicle. activation, % at 7 µM. hit rate 0.9% among 370,000. AID 652039, 2013;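 active means activation above the mean of all tested compounds plus 3 SD, computed per campaign excluding outliers beyond control limits, cut at about 13% in these data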
# ADAM17 inh: ADAM17 inhibitors, primary screen, biochemical, QFRET. recombinant ADAM17, EDANS/DABCYL FRET peptide cleavage. inhibition, % at 6.95 µM. hit rate 0.83% among 370,000;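 active means inhibition above the mean of compounds lying between control limits plus 3 SD, set per campaign, cut at about 8.5% in these data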;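 further: 0% = DMSO-only wells as the low control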
# Target sequence (P78536 215-824 limits assumed): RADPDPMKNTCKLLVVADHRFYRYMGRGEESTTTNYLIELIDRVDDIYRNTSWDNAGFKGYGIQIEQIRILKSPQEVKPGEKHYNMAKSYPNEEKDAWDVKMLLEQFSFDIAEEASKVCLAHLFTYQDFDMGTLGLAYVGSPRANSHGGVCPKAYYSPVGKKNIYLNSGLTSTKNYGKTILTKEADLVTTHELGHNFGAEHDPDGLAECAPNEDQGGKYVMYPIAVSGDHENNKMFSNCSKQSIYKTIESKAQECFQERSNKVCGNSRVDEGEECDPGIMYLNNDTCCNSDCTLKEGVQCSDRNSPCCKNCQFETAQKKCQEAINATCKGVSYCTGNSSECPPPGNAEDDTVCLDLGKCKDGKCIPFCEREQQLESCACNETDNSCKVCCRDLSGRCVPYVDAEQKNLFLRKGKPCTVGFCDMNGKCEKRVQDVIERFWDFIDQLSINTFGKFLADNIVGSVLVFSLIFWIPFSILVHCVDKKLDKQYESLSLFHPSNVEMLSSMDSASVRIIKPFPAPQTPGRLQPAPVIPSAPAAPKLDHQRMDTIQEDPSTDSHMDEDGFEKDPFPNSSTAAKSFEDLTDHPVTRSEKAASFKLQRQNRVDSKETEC
# ADAM10 counter: ADAM10 inhibitors, counter-screen for ADAM17 exosite inhibitor project, biochemical, FRET, human ADAM10; shares compounds with ADAM17 inh; hit rate 47% among 2,900; inhibition, % at 6.95 µM; recombinant ADAM10, EDANS/DABCYL FRET peptide cleavage, 3 h;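 active means mean inhibition over the triplicate runs exceeds the activity threshold set in the earlier primary screen, cut at about 20% in these data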;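 further: 0% = DMSO wells and 100% = marimastat wells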
# ADAM17 confirm: ADAM17 inhibitors, hit retest, confirmation, biochemical, QFRET peptide cleavage; shares compounds with ADAM17 inh; recombinant ADAM17, EDANS/DABCYL QFRET peptide cleavage; inhibition, % at 6.95 µM; hit rate 65% among 2,900;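 active means mean inhibition across replicates above the hit cutoff set in the primary screen, cut at about 8.5% in these data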;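 further: 0% = DMSO wells and 100% = marimastat wells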
# Active calls of the source: *; nt = no result shown. In the library only some 3.4% were active in any assay of this set; here they are far more common.
SMILES,ADAM10 inh,HGIII-sPLA2 inh,NRP1-CendR mod,proKLK7 act,ADAM17 inh,ADAM10 counter,ADAM17 confirm
C[C@@H]1CN([C@@H](C)CO)C(=O)CCCn2nncc2CO[C@@H]1CN(C)S(=O)(=O)c1ccc(C#N)cc1,9.3,7.5,1.5,-0.5,9.5*,12.6,9.5*
Cc1cc(NC(=O)C(C)SCC(=O)O)no1 (centres undefined),-0.8,0.1,5.4,-0.2,-4.9,nt,nt
CCN(c1ccc(NC(=O)COC(=O)C2CCN(c3ccc(C(F)(F)F)cn3)CC2)cc1)C(C)C,11.2,-2.4,-5.2,-0.1,8.9*,36.6*,17.9*
Cc1onc(-c2ccc(Cl)cc2)c1-c1ccn(S(=O)(=O)c2ccccc2)n1,17.2,8.0,nt,0.1,13.7*,11.0,10.3*
Cc1cnc(C(=O)N(c2ccc(N3CCOCC3)cc2)C2C(=O)Nc3ccccc3N=C2c2ccc3c(c2)OCO3)cn1 (centres undefined),6.7,-13.4,4.7,0.7,11.1*,10.7,9.8*
CCCCS(=O)(=O)N1CCCc2nc(-c3ccc(OC)cc3)ccc21,-113.8,-1.7,nt,0.6,-28.9,nt,nt
O=S(=O)(NCCc1ccc(F)cc1)c1cc(C(F)(F)F)ccc1Br,18.5,-0.6,-4.5,0.6,9.9*,22.1*,11.4*
Cc1ccc(C2=NN(S(=O)(=O)c3ccccc3)C(c3ccccc3O)C2)cc1 (centres undefined),19.2,-41.3,-217.1,0.0,8.9*,41.7*,22.9*
Cc1cccc(C2(c3cccc(C)c3)OC(=O)c3ccccc32)c1,17.1,-0.7,10.1,0.6,9.6*,10.1,14.8*
Cc1c(C(=O)NCc2ccccc2)oc2ccc(S(=O)(=O)N3CCC4(CC3)OCCO4)cc12,12.1,-16.2,-16.6,1.0,9.6*,4.0,6.5
CC(c1nnnn1C1CCCCC1)N(Cc1ccccc1)Cc1cccnc1 (centres undefined),18.0,-17.3,15.6,-0.3,9.4*,4.1,1.6
COc1nc(OC)nc(N2CCC(C(=O)N(C)Cc3ccccc3F)CC2)n1,2.7,-0.8,nt,0.1,2.7,nt,nt
Cc1ccc(NC(=O)CSc2nc(C)cc(=O)[nH]2)c(C)c1,-1.0,-1.6,nt,0.2,2.1,nt,nt
Cc1ccc(Cn2cc(COC(=O)NCC(C)C)nn2)cc1,6.4,7.3,nt,0.2,0.9,nt,nt
COc1ccc(CC(=O)NC(=S)Nc2ccc(S(N)(=O)=O)cc2)cc1,-11.0,10.7,0.4,-0.5,-1.7,nt,nt
O=C(c1ccc(C(F)(F)F)cc1)N1CCC(=O)N(C(COCc2ccc(C(F)(F)F)cc2)Cc2ccccc2)CC1 (centres undefined),17.6,-1.1,-7.5,0.1,8.9*,38.5*,17.1*
COCCCN1C(=O)[C@H](CC(=O)NCCCN2CCCC2=O)[C@]2(C(=O)OC)CCCCC=C12,3.6,5.1,nt,0.8,3.2,nt,nt
CCC(=O)c1cc2c(C)cc(=O)oc2c(C)c1OC,-11.6,4.0,7.9,-0.5,-2.8,nt,nt
O=C(Nc1ccc(C(O)(C(F)(F)F)C(F)(F)F)cc1)c1ccc(F)cc1Cl,16.0,-7.7,nt,nt,6.0,nt,nt
Cc1cccc(Cn2cc(CN3CC(N(C)CCOC(=O)c4cc(C)cc(C)c4)CS3(=O)=O)nn2)c1 (centres undefined),3.0,-14.6,nt,3.2,3.9,nt,nt
CCCNC(=O)c1ccc(CN2CCc3ccccc3C2)cc1,6.2,4.7,-8.6,-0.4,-4.4,nt,nt
O=C(Nc1ccccc1[N+](=O)[O-])NC1CCCCN(Cc2ccc(Cl)cc2)C1=O (centres undefined),-1.8,14.5,nt,-0.1,-2.0,nt,nt
O=C(CSc1nc2ccccc2nc1N1CCCC1)N1CCN(C(c2ccccc2)c2ccccc2)CC1,-28.5,3.9,nt,-8.4,-6.5,nt,nt
COc1cc(OC)cc(N(C(=O)C2COc3ccccc3O2)C(C(=O)NC2CCCCC2)c2ccc(O)cc2)c1 (centres undefined),15.2,-29.6,7.8,0.1,11.1*,15.0,10.0*
CC(C)(C)OC(=O)CNC(=O)c1[nH]cnc1C(=O)Nc1ccc(CNC(=O)OC(C)(C)C)cc1,16.4,-4.5,6.0,-0.1,11.8*,29.7*,16.1*
SMILES,ADAM10 inh,HGIII-sPLA2 inh,NRP1-CendR mod,proKLK7 act,ADAM17 inh,ADAM10 counter,ADAM17 confirm
N/C(=N\OC(=O)c1ccc(Cl)c(Cl)c1)c1ccccn1,10.0,-0.9,1.6,-0.1,0.7,nt,nt
COc1ccc(C(C)(C)C)cc1N1C(=O)[C@@H]2CSCCS(=O)(=O)N2C1=O,5.4,3.9,nt,0.1,-0.3,nt,nt
CCOc1ccc(-c2[nH]ncc2-c2ccc(Cl)cc2)c(O)c1,15.4,-61.2,0.7,0.1,9.9*,12.4,11.6*
C[C@H]1C(=O)CC[C@@]23CCCN2C(=O)CCC[C@@H]13,-8.1,11.6,nt,nt,-8.1,nt,nt
O=C1[C@H]2[C@@H](c3ccc(C(F)(F)F)cc3)N[C@]3(CCCN(Cc4ccc(F)cc4)C3=O)[C@H]2C(=O)N1Cc1ccccc1,19.7,-12.1,3.6,0.4,8.9*,23.9*,12.7*
CC(C)CNC(=O)C1CSCCS(=O)(=O)N1Cc1ccccc1 (centres undefined),-2.2,9.7,nt,-0.3,-3.1,nt,nt
CC1CCN(C2(O)C(=O)Nc3ccc([N+](=O)[O-])cc32)CC1 (centres undefined),17.2,-2.1,3.7,0.5,10.6*,12.0,7.9
CC(C)(C)c1ccc(OCCC(=O)OCC(=O)N2c3ccccc3NC(=O)C2(C)C)cc1,5.5,-6.0,3.3,-0.2,11.0*,39.0*,15.8*
Cc1ccc(-c2csc(Nc3ccccn3)n2)cc1,7.6,-6.2,13.3,0.0,9.0*,27.3*,16.0*
CCN(c1cccc(C)c1)S(=O)(=O)c1ccc2c(c1)CCN2C(C)=O,-5.0,-8.2,3.8,0.7,-1.3,nt,nt
C/C(=N\N=C1\NC(=O)CS1)c1cccs1,16.5,10.4,-1.6,0.8,10.6*,9.1,6.9
